# Assay results as given in PubChem BioAssay (NCI).
# The panel holds about 83,000 compounds, 20% with a hit somewhere; the sample as a whole holds those more often.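 Testing used 96-well plates and a 48-hour single-concentration exposure. Example: -40 means 40% of the starting cells died.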 Values without a mark were called inactive. Active and inactive are the calls of the source. Rule for the calls: active = growth percent below 10; inactive = the rest.
# Tests used:
# Test in all cases: NCI-60 one-dose screen, 48 h (100 = growth as untreated, 0 = no growth, -100 = all killed)
# Conditions in all cases: 10 µM unless noted
# SK-MEL-2 melanoma = tested on: SK-MEL-2 melanoma
# EKVX NSCLC = tested on: EKVX NSCLC
# UO-31 renal = tested on: UO-31 renal
# TK-10 renal = tested on: TK-10 renal
# ACHN renal = tested on: ACHN renal
# A498 renal = tested on: A498 renal
# CCRF-CEM leukemia = tested on: CCRF-CEM leukemia
# MOLT-4 leukemia = tested on: MOLT-4 leukemia
# SR leukemia = tested on: SR leukemia
# RPMI-8226 leukemia = tested on: RPMI-8226 leukemia
# OVCAR-8 ovarian = tested on: OVCAR-8 ovarian
# OVCAR-5 ovarian = tested on: OVCAR-5 ovarian
# OVCAR-4 ovarian = tested on: OVCAR-4 ovarian
# SK-OV-3 ovarian = tested on: SK-OV-3 ovarian
# IGROV1 ovarian = tested on: IGROV1 ovarian
# OVCAR-3 ovarian = tested on: OVCAR-3 ovarian
# HS 578T breast = tested on: HS 578T breast
# NCI/ADR-RES ovarian = tested on: NCI/ADR-RES ovarian
# T-47D breast = tested on: T-47D breast
Compound,growth (SK-MEL-2 melanoma),growth (EKVX NSCLC),growth (UO-31 renal),growth (TK-10 renal),growth (ACHN renal),growth (A498 renal),growth (CCRF-CEM leukemia),growth (MOLT-4 leukemia),growth (SR leukemia),growth (RPMI-8226 leukemia),growth (OVCAR-8 ovarian),growth (OVCAR-5 ovarian),growth (OVCAR-4 ovarian),growth (SK-OV-3 ovarian),growth (IGROV1 ovarian),growth (OVCAR-3 ovarian),growth (HS 578T breast),growth (NCI/ADR-RES ovarian),growth (T-47D breast)
O=C(O)c1cn(C2CC2)c2cc(N3CCN(C(=O)CSc4nnc(-c5ccc(Cl)cc5)n4-c4ccccc4)CC3)c(F)cc2c1=O,104%,111%,84.7%,99.4%,108%,67.8%,84.3%,103%,89.9%,102%,102%,121%,110%,79.8%,107%,110%,101%,104%,77.9%
N#C/C(=C/c1ccc(O)c([N+](=O)[O-])c1)c1nc(-c2ccc([N+](=O)[O-])cc2)cs1,16.9%,26.5%,37.6%,52.7%,36.1%,21.3%,25.5%,25.1%,47.7%,9.81% (active),48.4%,108%,34.1%,38.9%,55.9%,23.5%,44.2%,33.4%,11.2%
CCOC(=O)NC(Cc1ccccc1)c1ccccc1 (centres undefined),99.2%,105%,93.2%,96%,109%,94%,98.1%,85.8%,81.7%,98.2%,104%,106%,106%,108%,103%,119%,102%,98.2%,99.6%
O=[N+]([O-])c1cccc(CN(Cc2cccc([N+](=O)[O-])c2O)c2ccccc2)c1O,84.7%,77.3%,39.6%,89.7%,74.6%,65.5%,67.8%,64.6%,55.8%,59.8%,83.2%,76.5%,68%,86.4%,60.4%,88.9%,94.6%,76%,70.8%
[2H]c1nc(Nc2ncc3cc(C(=O)N(C)C)n(C4CCCC4)c3n2)c([2H])c([2H])c1N1C([2H])([2H])C([2H])([2H])NC([2H])([2H])C1([2H])[2H],83.9%,64.4%,52.5%,37%,47.1%,76.8%,38.5%,–,26.6%,31%,73.8%,40.3%,93.1%,57.1%,65.8%,97%,67.1%,–,–
COc1cc(NC(=O)Nc2cnc(Nc3ccc(N4CCOCC4)cc3)nc2Oc2ccc(F)cc2)cc(OC)c1,101%,108%,93%,116%,99.9%,102%,92.9%,77.2%,66.2%,81.3%,73.4%,113%,60%,102%,94.2%,97.8%,85.7%,95.4%,53.5%
NC(=O)c1ccc2nc3c(n2c1)C(=O)C(=O)c1ccccc1-3,-71.2% (active),-76% (active),-99.7% (active),-72.9% (active),-100% (active),-58.6% (active),-1.51% (active),-37.8% (active),-4.89% (active),-28.1% (active),-61.2% (active),-86.4% (active),-97.3% (active),-89.2% (active),-48.8% (active),-99.2% (active),-6.37% (active),-1.27% (active),-46.2% (active)
CCCS(=O)(=O)Nc1ccc(F)c(C(=O)c2c[nH]c3ncc(-c4ccc(OCCCC5CCCCN5)nc4)cc23)c1F (centres undefined),58.5%,89.7%,102%,81.2%,92.3%,64.8%,56.5%,43.1%,43.1%,64%,88.9%,78.1%,83.6%,11.6%,31.7%,89.6%,9.28% (active),–,17.7%
COc1cc(C(=O)Nc2cc(OC)c3ccn(C)c3c2)cc2c1C[C@]1(C)CC[C@@H](O)C(C)(C)[C@H]1O2,-7.94% (active),33.5%,-5.02% (active),36.9%,18%,-23.1% (active),5.35% (active),-8.72% (active),11.5%,-31.1% (active),24.1%,55.2%,54.8%,15.2%,25.2%,-14.6% (active),-12.5% (active),13.9%,19.5%
Cc1nc2sc(C(=O)Nc3cccc(Cl)c3C)c(N)c2cc1C(C)O (centres undefined),24.2%,54.5%,48.7%,46.3%,35.7%,8.96% (active),14.2%,13%,12%,17.8%,21.9%,55.8%,54.2%,22.8%,31.6%,-5.67% (active),31.8%,7.9% (active),44.4%
Nc1c(C(=O)Nc2cccc3ccccc23)sc2nc3c(cc12)CCCCCC3,5.93% (active),41.6%,55%,55.3%,57.4%,-4.7% (active),11.2%,21%,19.1%,30.4%,19.8%,49.3%,59%,25.7%,44.8%,-36.8% (active),28.6%,20.6%,36.5%
C=C1C(=O)O[C@H]2[C@H]1CC/C(COC(=O)c1cc3ccccc3o1)=C\CC[C@@]1(C)O[C@@H]21,-34.7% (active),-26.4% (active),3.76% (active),39.2%,7.04% (active),103%,1.96% (active),-9.79% (active),-1.95% (active),-23.7% (active),-12.6% (active),-18.8% (active),-10.5% (active),97.2%,-40.1% (active),-87.4% (active),-4.65% (active),14.2%,-48% (active)
O=C(/C(=C/c1ccc([N+](=O)[O-])cc1)SCc1ccc(F)cc1)c1ccc(Cl)cc1,88.5%,57.7%,–,97.2%,60.7%,70.9%,6.19% (active),7.7% (active),0.0981% (active),-16% (active),66.2%,95%,57.8%,74.8%,53.8%,70.5%,27.1%,53%,49.3%
CCOC(=O)C(=Cc1c(-c2ccccc2)[nH]c2ccccc12)C(=O)OCC,-3.76% (active),71.1%,33.5%,92.2%,54%,74.1%,4.23% (active),1.38% (active),10%,-47.8% (active),39.4%,98.3%,49.9%,94.5%,34.7%,38%,59.5%,24.7%,21.1%
C#C[C@@]1(O)[C@@H](CO)O[C@@H](n2cnc3c(-c4ccccc4)ncnc32)[C@@H]1O,107%,97.7%,92.5%,100%,115%,106%,102%,99.7%,101%,106%,107%,101%,98.5%,105%,106%,107%,113%,102%,84%
c1ccc(-c2cn3ccnc3c(-c3ccc4c(c3)ncn4C3CCCCC3)n2)cc1,106%,97.5%,79.1%,106%,104%,106%,88.3%,60.3%,55.4%,81.7%,101%,103%,101%,104%,106%,101%,101%,100%,74.5%
